Where a name gives a salt, the structure may show the parent alone.
Each compound was assayed on Drosophila S2 cl14 SmoIP sensor cells (assay: normalized SmoIP GFP fluorescence (untreated unstimulated = 0%, untreated Hh-stimulated = 100%); higher = more Smo activation sensor fluorescence). Settings: stimulation: Hh conditioned medium (+Hh); compound concentration: 2 uM; 24 h.
COc1cc(F)c(C(C)C)cc1-c1ccc(C(F)(F)F)cc1CN1C(=O)O[C@H](c2cc(C(F)(F)F)cc(C(F)(F)F)c2)[C@@H]1C [anacetrapib-mk-0859] was tested, and the “normalized SmoIP GFP fluorescence” value was 146%. With CC(=O)S[C@@H]1CC2=CC(=O)CC[C@]2(C)[C@H]2CC[C@@]3(C)[C@@H](CC[C@@]34CCC(=O)O4)[C@H]12 [spironolactone] the “normalized SmoIP GFP fluorescence” value was 102%. With CCOC(=O)c1ccc(OC(=O)CCCCCNC(=N)N)cc1 [gabexate-mesylate] the “normalized SmoIP GFP fluorescence” value was 120%. In the case of C[C@H](N[C@@H](CCc1ccccc1)C(=O)O)C(=O)N1CCC[C@H]1C(=O)O [Enalaprilat], the “normalized SmoIP GFP fluorescence” value is reported as 117%. NC(=O)c1ccc(N(C(N)=O)c2c(F)cccc2F)nc1-c1ccc(F)cc1F was tested, and the “normalized SmoIP GFP fluorescence” value was 103%. For CNCCC(Oc1ccc(C(F)(F)F)cc1)c1ccccc1 (stereo not drawn) [Fluoxetine-hydrochloride], the “normalized SmoIP GFP fluorescence” value was 111%. With O=c1cc(-c2ccccc2)oc2cc(O)c(O)c(O)c12 [Baicalein] the “normalized SmoIP GFP fluorescence” value was 108%. With C=CC(=O)Nc1cccc(Oc2nc(Nc3ccc(N4CCN(C)CC4)cc3OC)ncc2Cl)c1 the “normalized SmoIP GFP fluorescence” value was 96.5%. CCCCCCCCCCCCc1ccc(S(=O)(=O)Nc2nncs2)cc1 was tested, and the “normalized SmoIP GFP fluorescence” value was 111%. In the case of Nc1c(Br)cc(Br)cc1CN[C@H]1CC[C@H](O)CC1 [ambroxol-hcl], the “normalized SmoIP GFP fluorescence” value is reported as 106%. CCCCCCCN(CC)CCCC(O)c1ccc(NS(C)(=O)=O)cc1 (stereo not drawn) [ibutilide-fumarate] was tested, and the “normalized SmoIP GFP fluorescence” value was 108%. In the case of Cn1c(Nc2ccc(C(F)(F)F)cc2)nc2cc(Oc3ccnc(-c4ncc(C(F)(F)F)[nH]4)c3)ccc21, the “normalized SmoIP GFP fluorescence” value is reported as 183%. CCCNS(=O)(=O)Nc1ncnc(OCCOc2ncc(Br)cn2)c1-c1ccc(Br)cc1 [macitentan] was tested, and the “normalized SmoIP GFP fluorescence” value was 126%. NC(N)=N/N=C/c1c(Cl)cccc1Cl [guanabenz-wy-8678-acetate] was tested, and the “normalized SmoIP GFP fluorescence” value was 112%. COc1cc2ncnc(Sc3nnc(C)s3)c2cc1OC [sklb1002] was tested, and the “normalized SmoIP GFP fluorescence” value was 107%. c1ccc2c(CC3=NCCN3)cccc2c1 [Naphazoline-hydrochloride-Naphcon] was tested, and the “normalized SmoIP GFP fluorescence” value was 118%. With Cc1cc(-c2ncc(CC(=O)Nc3ccc(-c4cnccn4)cn3)cc2C)ccn1 the “normalized SmoIP GFP fluorescence” value was 130%. In the case of CNC(=O)c1ccccc1Nc1nc(Nc2ccc(N3CCOCC3)cc2OC)ncc1Cl, the “normalized SmoIP GFP fluorescence” value is reported as 163%. In the case of O=C(NC[C@H](O)CO)c1ccncc1Nc1ccc(I)cc1F, the “normalized SmoIP GFP fluorescence” value is reported as 182%. With O=c1sn(-c2cccc3ccccc23)c(=O)n1Cc1ccccc1 [tideglusib] the “normalized SmoIP GFP fluorescence” value was 101%. For CCCNC(=O)Nc1ccc(Oc2ncnc3cc(OC)c(OC)cc23)cc1Cl, the “normalized SmoIP GFP fluorescence” value was 105%. With CCC(=O)N1CCN(c2ccc(-n3c(=O)ccc4cnc5ccc(-c6cnc7ccccc7c6)cc5c43)cc2C(F)(F)F)CC1 [torin-1] the “normalized SmoIP GFP fluorescence” value was 46.9%. COc1ccc(CNC(=O)Nc2ncc([N+](=O)[O-])s2)cc1 was tested, and the “normalized SmoIP GFP fluorescence” value was 111%. NC(=O)N1c2ccccc2CC(=O)c2ccccc21 [Oxcarbazepine] was tested, and the “normalized SmoIP GFP fluorescence” value was 103%. For Nc1nccc2c1ncn2[C@@H]1C=C(CO)[C@@H](O)[C@H]1O [3-deazaneplanocin-a-dznep], the “normalized SmoIP GFP fluorescence” value was 142%. CC(=O)Oc1cc(C(F)(F)F)ccc1C(=O)O [triflusal] was tested, and the “normalized SmoIP GFP fluorescence” value was 111%. In the case of CCN(CC)CCNC(=O)c1c(C)[nH]c(/C=C2\C(=O)Nc3ccc(F)cc32)c1C [Sunitinib-Malate-(Sutent)], the “normalized SmoIP GFP fluorescence” value is reported as 182%. CCN1CCN(Cc2ccc(Nc3ncc(F)c(-c4cc(F)c5nc(C)n(C(C)C)c5c4)n3)nc2)CC1 was tested, and the “normalized SmoIP GFP fluorescence” value was 158%. For COc1c(C)cnc(Cn2cnc3c(Cl)nc(N)nc32)c1C, the “normalized SmoIP GFP fluorescence” value was 121%. For COc1ccc(Cn2ccc3ccc(C(=O)NO)cc32)cc1, the “normalized SmoIP GFP fluorescence” value was 111%. With c1cncc(CN2CCC(n3ncc4c(N5CCOCC5)nc(-c5ccc6[nH]ccc6c5)nc43)CC2)c1 the “normalized SmoIP GFP fluorescence” value was 104%. With CCN1CCCC1CNC(=O)c1cc(S(=O)(=O)CC)c(N)cc1OC (stereo not drawn) [Amisulpride] the “normalized SmoIP GFP fluorescence” value was 111%. For CC(C)NCC(O)c1ccc(O)c(O)c1 (stereo not drawn) [Isoprenaline-hydrochloride], the “normalized SmoIP GFP fluorescence” value was 141%. For O=c1ncccn1[C@@H]1O[C@H](CO)[C@@H](O)[C@H]1O [zebularine], the “normalized SmoIP GFP fluorescence” value was 108%. For C[C@@H]1C[C@H]2[C@@H]3CCC4=CC(=O)C=C[C@]4(C)[C@@]3(F)[C@@H](O)C[C@]2(C)[C@@]1(O)C(=O)CO [Dexamethasone], the “normalized SmoIP GFP fluorescence” value was 86.8%. With CN1CCC(CNc2ccc3ncc(-c4cccc(OC(F)(F)F)c4)n3n2)CC1 the “normalized SmoIP GFP fluorescence” value was 122%. In the case of O=C1NC(=O)C(=Cc2ccc(-c3ccc(F)cc3)o2)S1 (stereo in doubt), the “normalized SmoIP GFP fluorescence” value is reported as 102%. CO[C@H]1C[C@@H]2CC[C@@H](C)[C@@](O)(O2)C(=O)C(=O)N2CCCC[C@H]2C(=O)O[C@H]([C@H](C)C[C@@H]2CC[C@@H](OP(C)(C)=O)[C@H](OC)C2)CC(=O)[C@H](C)/C=C(\C)[C@@H](O)[C@@H](OC)C(=O)[C@H](C)C[C@H](C)/C=C/C=C/C=C/1C [Deforolimus] was tested, and the “normalized SmoIP GFP fluorescence” value was 23.8%.
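Further: flow cytometry read-out as median GFP intensity of gated cells, compounds added 30 min before Hh-conditioned or mock medium, mock-treated cells serving as unstimulated baseline.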
